From PubChem BioAssay
A selection: hits, their analogues and other compounds. The true share with any hit is near 19%.
TDP1 cell CPT: qHTS for Inhibitors of human tyrosyl-DNA phosphodiesterase 1 (TDP1): qHTS in cells in presence of CPT | chicken DT40 Tdp1-/-;hTDP1 cells + 20 nM CPT, ATP luminescence, 48 h | Potency, µM (series often up to 46.2 µM), for the others: at the top dose activity change, negative = growth inhibition, usual class: inhibitors | 12% of 420,000 active; note: potency is the fitted concentration of half-maximal effect; nearly all actives have a fitted effect of over 55% in size
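Cell growth measured by CellTiter-Glo luminescence after a minimum 48 h, 37 C compound exposure with 20 nM CPT in Tdp1-knockout DT40 cells stably expressing hTDP1, seeded 400/well; qHTS titration format.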
IL-1B inflam inh: qHTS for Inhibitors of Inflammasome Signaling: IL-1-beta AlphaLISA Primary Screen. THP-1 LPS/ATP IL-1B secretion, AlphaLISA, 16 h; stronger effect = lower value. activity change, % at 57.5 µM. 4.7% of 360,000 active; in the data active = activity change below about -50%; inconclusive = mostly about -30% to -49%
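Secreted IL-1B measured by AlphaLISA bead assay after 16 h compound exposure of THP-1 cells; compounds (final up to 57.5 uM) added 1 h before LPS (250 ng/mL) and ATP (1.25 mM) stimulation; lower signal means less secretion.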
DT40 TDP1 no CPT: qHTS for Inhibitors of human tyrosyl-DNA phosphodiesterase 1 (TDP1): qHTS in cells in absence of CPT; Potency, µM (series often up to 46.2 µM), inactives show top-dose activity change, negative = growth inhibition, usual class: inhibitors; DT40 Tdp1-/- hTDP1 cells, no CPT, ATP luminescence, 48 h; 15% of 420,000 active; note: potency is the fitted concentration of half-maximal effect; nearly all actives have a fitted effect of over 55% in size
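Compound effects on proliferation are scored in DT40 Tdp1-/-;hTDP1 cells in the absence of CPT. ATP levels (CellTiter-Glo luminescence) are recorded after a ≥48 hr, 37 °C incubation.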
HT1080 IDH1KD tx: qHTS for induction of synthetic lethality in tumor cells producing 2HG: qHTS for the HT-1080-IDH1KD cell line. Potency, µM (highest dose often 46.1 µM), without a hit: top-dose activity, negative = toxicity, actives largely listed as cytotoxic. HT-1080 IDH1 knockdown viability, ATP luminescence, 48 h. 2% of 360,000 active. AID 686971, 2013;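 note: potency is the fitted concentration of half-maximal effect; 0% = DMSO wells and -100% = cell-free medium wells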
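Using the IDH1-knockdown HT-1080 line run in the same batch and compound series as the NT line, viability after 48 h at 37 °C was determined by CellTiter-Glo luminescence and expressed as % activity.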
HT1080-NT tox: qHTS for induction of synthetic lethality in tumor cells producing 2HG: qHTS for the HT-1080-NT fibrosarcoma cell line; HT-1080-NT fibrosarcoma viability, CellTiter-Glo ATP luminescence, 48 h; 1.6% of 360,000 active; Potency, µM (top dose mostly 46.1 µM), without a hit: at the highest dose activity, negative = less viability, most hits filed as cytotoxic;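 note: NT is the 2HG producing partner of a matched IDH1 knockdown line; potency is the fitted concentration of half-maximal effect; 0% = DMSO-treated cells and -100% = media-only wells without cells; nearly all actives have a fitted effect of over 55% in size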
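HT-1080-NT fibrosarcoma cells (2HG-overproducing), 750 cells/well in RPMI with 5% FBS, dosed after 2 h and incubated 48 h at 37C. CellTiter-Glo luminescence normalized to DMSO and no-cell wells; concentration-response curves fitted and classed.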
Active calls of the source: *; ? = inconclusive; nt = no result given; [ ] = another dose, or the depositor's remark. Unless noted, calls come from the whole dose curve; as a rule, active = well fitted curve in the direction sought with a large enough effect; inconclusive = small, poorly fitted or top-dose-only effect, or another doubt; inactive = no such curve, though single readings can be large; an effect the other way counts as inactive or inconclusive. Unless noted, % is set by controls: 0 for no effect and ±100 for the full control effect.

SMILES	TDP1 cell CPT	IL-1B inflam inh	DT40 TDP1 no CPT	HT1080 IDH1KD tx	HT1080-NT tox
COc1ccc(NC(=O)c2cccc([N+](=O)[O-])c2)cc1	5%	-17	-1%	14%	13%
Oc1c(N=NC(=S)Nc2ccccc2F)c2ccccc2n1Cc1ccc(Cl)cc1	4.6µM*	-11	5.8µM*	2%	-15%
O=C(Cc1ccc(Cl)cc1)NCCS(=O)(=O)N1CCN(c2ccccc2F)CC1	5.2µM*	4	5.8µM*	?	?
COc1ccccc1NC(=O)CSC1=Nc2ccccc2C2=NC(Cc3ccccc3)C(=O)N12 (stereo not drawn)	23µM*	nt	?	nt	nt
O=C(C1CCCC1)N1CCC(CC2CC(c3cccc(Br)c3)=NO2)(C(=O)NCC2CCCCC2)CC1 (stereo not drawn)	16µM*	0	?	-6%	-8%
CCOC(=O)c1ccccc1NC(=O)CSc1ccc(-c2ccccn2)nn1	3.7µM*	149	?	-26%	-14%
O=C(CCc1ccccc1)N(Cc1cccnc1)c1nc2ccc(F)cc2s1	-23%	nt	-6%	nt	nt
Cn1c(NC(=O)c2cccs2)c(-c2cccs2)c(=O)c2ccccc21	23µM*	12	-27%	-6%	-10%
Cc1ccc2c(c1)c1c(n2CC(O)CNC(C)(C)C)CCCC1 (stereo not drawn)	?	?	?	-23%	-15%
COc1ccc(-c2cc3nc(C)cc(N4CC(C)CC(C)C4)n3n2)cc1 (stereo not drawn)	?	-12	18µM*	-2%[9.24 µM]	16%
Cc1cc(C)c2oc(-c3cccc(NC(=O)COc4ccccc4Cl)c3C)nc2c1	-22%	nt	?	nt	nt
Cc1c(CC(=O)N2CCCCC2)c(=O)oc2c(C)c3occ(C(C)(C)C)c3cc12	?	nt	15µM*	nt	nt
CC(C)Cn1c(=O)c2ccccc2n2c(CCC(=O)N3CCN(c4ccccc4)CC3)nnc12	?	nt	16µM*	nt	nt
COc1cccc(Cn2c(Oc3ccccc3)nc3c2c(=O)n(C)c(=O)n3C)c1	-30%	19	?	-20%	-22%
COc1cccc(CNC(=O)CCCn2nc(C)n3c(cc4sccc43)c2=O)c1	?	?	?	8%	24%
COc1cc(C(=O)Nc2ccc3c(c2)N(C(=O)CCN(C)C)c2ccccc2CC3)cc(OC)c1OC	-1%	-60*	-1%	?	?
CCOC(=O)Cc1csc(NC(=O)C(CC(C)C)NC(=O)C2CCCCC2)n1 (stereo not drawn)	-18%	-11	-8%	-6%	2%
CCOc1ccccc1NC(=O)COC(=O)c1cn(CC)c2nc(C)ccc2c1=O	18µM*	nt	?	nt	nt
CC(=O)N1CCN(c2ccc(NC(=O)c3ccc([N+](=O)[O-])cc3Cl)cc2)CC1	14%	-13	?	13%	21%
O=S(=O)(NCc1ccncc1)c1ccccc1	23µM*	37	8.2µM*	-13%	2%
Cc1ccc(CNC(=O)c2ccc(NS(=O)(=O)c3cccs3)cc2)cc1	-25%	0	1%	-7%	2%
COc1ccc(NS(=O)(=O)c2cc3c4c(c2)CCN4C(=O)CC3)c(OC)c1	-16%	18	-21%	-4%	-3%
CCOC(=O)C1(CC2CCCCO2)CCN(S(=O)(=O)c2cccc(F)c2)CC1 (stereo not drawn)	-14%	16	-8%	-3%	-7%
